Measurements: PubChem BioAssay AID372 (MTDP, 2006)
Where “and” joins values, the source holds several entries; their conditions need not be identical. Equal entries are not always repeated. The campaign covered roughly 100,000 compounds. About 770 (0.77%) were called active. The entries come from a sample that favours actives as a whole. A number with no mark means an inactive call. No stated cut-off is given here; in the data, active means inhibition above about 50%; inactive means the rest.

molecular target: Gag-Pol polyprotein (Human immunodeficiency virus type 1 group M subtype B (isolate HXB2)) (UniProt P04585); experiment: RNase H inhibition, HIV 1 Gag Pol polyprotein, FRET biochemical assay, screening (AID 372); conditions: HIV-1 RT RNase H, FRET RNA/DNA substrate fluorescence; at 10 µM; active compounds read high

Structure (SMILES)	inhibition
O=C(N/C(=C/c1cccc(Br)c1)C(=O)N1CCOCC1)c1ccccc1	5%
Cc1ccc(C(=O)NC(=S)Nc2ccc(O)c(-c3nc4ccccc4s3)c2)cc1	37%
COC(=O)c1c(NC(=O)Cc2ccccc2)sc(C)c1C	24%
CCOc1ccccc1OCCOc1cccc(Br)c1	3%
c1ccc(CCCN2CCN(Cc3cccnc3)CC2)cc1	5%
COc1cc(/C=C(\C#N)C(N)=S)ccc1OCc1ccccc1	10%
CCOC(=O)COc1ccc(C=O)cc1OCC	0%
COc1ccc(N(CC(=O)NCc2ccccn2)S(=O)(=O)c2ccccc2[N+](=O)[O-])c(OC)c1	4%
Cc1ccc2nc(-c3ccc(NC(=O)/C=C\c4ccccc4)cc3)oc2c1	40%
O=[N+]([O-])c1ccc(N2CCOCC2)cc1Sc1cccc2cccnc12	24%
O=C(N/N=C/c1ccccc1Cl)c1ccc(C(=O)N/N=C/c2ccccc2Cl)cc1	0%
O=C(Nc1nc2ccc3ccccc3c2s1)c1ccc(C(=O)c2ccccc2)cc1	18%
O=C(O)c1ccc(N2C(=O)CC(N3CCN(Cc4ccc5c(c4)OCO5)CC3)C2=O)cc1 (configuration not stated)	12%
CCC(Sc1nc2ccccc2s1)C(=O)Nc1ccc([N+](=O)[O-])cc1 (configuration not stated)	10%
Cc1cc(Cl)ccc1OC(=O)c1ccc(Cl)cc1	51% (active)
COc1cc(C=C2C(=O)c3ccccc3C2=O)ccc1OCc1ccc(F)cc1	7%
CCCCOc1ccc(C(=O)N2CCCc3ccccc32)cc1	13%
COc1ccc(CCNC(=O)COc2ccc(Br)cc2)cc1OC	1%
O=C(Nc1c(Cl)cccc1Cl)c1ccccc1	7%
Cc1ccnc(NS(=O)(=O)Cc2ccccc2)c1	3%
COc1ccc(C(=O)Nc2ccc(NC(=O)c3ccc(Br)cc3)cc2)cc1[N+](=O)[O-]	59% (active)
COc1ccc(/C=C/C(=O)NC(=S)Nc2ccc(I)cc2)cc1	8%
COc1ccc(-c2csc(/C(C#N)=C/c3ccc(O)cc3)n2)cc1OC	24%
COc1cc(/C=N/n2c(-c3ccc(C)cc3)n[nH]c2=S)ccc1O	8%
O=C1N=c2ccccc2=C1c1sc(=S)n(-c2ccc(F)cc2)c1O	12%

Structure (SMILES)	inhibition
Oc1c(C=Nc2ccccc2)sc2ccccc12	4%
O=C(O)CCCCCN1C(=O)C(=O)/C(=C(/O)c2ccc(Cl)cc2)C1c1ccccc1 (configuration not stated)	13%
O=Cc1cc(Cl)c(OCc2ccc([N+](=O)[O-])cc2)c(Cl)c1	25%
COc1cc([N+](=O)[O-])ccc1NC(=S)NC(=O)/C=C/c1ccccc1	12%
COc1ccc(-c2cc(-c3ccccc3)nc(-c3ccc(C)o3)c2)cc1	16%
Cc1cccc(N2C(=O)C(Cl)=C(Cl)C2=O)c1C	4%
O=C(COc1cc(O)c2c(=O)cc(-c3ccccc3)oc2c1)c1ccccc1	3%
O=C1NC(=S)S/C1=C\c1ccccc1OCCOc1ccccc1Cl	46%
COC(=O)C1=C(C(=O)OC)SC(=C2C(=S)C(C)(C)N(C(=O)/C=C/c3ccc(OC)cc3)c3ccc(C)cc32)S1	22%
COc1cc(/C=C2/C(=O)NN(c3ccc(Cl)cc3)C2=O)ccc1O	23%
Cc1ccccc1-c1nc2c3c4c(sc3ncn2n1)CCCCC4	8%
COc1ccc(OC)c(/C=N/NC(=O)CSc2nc3ccccc3n2C)c1	20%
CCOc1cc(/C=C2/SC(=S)NC2=O)cc([N+](=O)[O-])c1OCCCOc1ccc(Cl)cc1	27%
Cc1cccc2c1[nH]c1nc(N/N=C\c3ccc(O)c(O)c3)nnc12	54% (active)
CCCCSc1nnc(-c2ccc(Cl)cc2Cl)o1	3%
COC(=O)c1ccc(NC(=O)Cc2ccc(OC)cc2)cc1	1%
COc1cccc2cc(C(=O)O)c(=O)oc12	6%
CCOc1ccc(C(=O)NC(=S)Nc2ccc(-c3nc4ccc(C)cc4o3)cc2)cc1Cl	56% (active)
O=C(O)COc1ccc(N2C(=O)CCC2=O)cc1	12%
Oc1c(Cl)cc(Cl)cc1C=Nc1ccc(-c2nc3ccccc3[nH]2)cc1	0%
CC(NC(=O)CSCc1ccccc1Cl)c1ccccc1 (configuration not stated)	54% (active)
Cc1cccc(-n2c(C)cc(/C=N/NC(N)=S)c2C)c1	56% (active)
COc1ccc2c(c1)N(C(=O)c1ccc(C(C)(C)C)cc1)C(C)(C)c1ssc(=S)c1-2	15%
C=C(C)C(C)(C#CCN1CCCCC1)OC(C)=O (configuration not stated)	8%
Cc1cc(NC(=O)c2ccc(C(C)(C)C)cc2)ccc1NC(=O)c1ccccc1	7%

Structure (SMILES)	inhibition
CC(=O)C1(C)CC(C#N)(C#N)C(C#N)=C1N (configuration not stated)	0%
Nc1ncc(Cc2ccc(F)cc2)s1	6%
O=C(Nc1ccc2oc(-c3ccc(Br)cc3)nc2c1)c1ccc(Cl)c([N+](=O)[O-])c1	58% (active)
Cc1cccc(NC(=O)c2ncn[nH]2)c1C	0%
Cc1ccc(-c2n[nH]c(=S)n2/N=C/c2ccc(O)cc2O)cc1	8%
O=C(Nc1ccc(NC(=O)c2cc([N+](=O)[O-])cc([N+](=O)[O-])c2)cc1)c1cccc(Br)c1	12%
Cc1ccc(N=Cc2ccc(OC3CSC3)cc2)cc1C	8%
Cc1nc(=O)c(-c2ccccc2)c(C)n1-c1ccc(C(=O)O)c(O)c1	0%
CCOc1ccc(NC(=S)NC(=O)/C=C/c2ccc(OC)c(OC)c2)c([N+](=O)[O-])c1	2%
O=C(Nc1ccc(Cl)c(-c2nc3ccccc3o2)c1)c1cccc(Br)c1	1%
Cc1ccc(-c2nc3cc(Cl)cc(Cl)c3o2)cc1NC(=O)c1ccc2c(c1)OCCO2	24%
COC(=O)c1ccc(COc2ccc3c(c2)oc(=O)c2cc(OC)ccc23)cc1	59% (active)
O=C1NN(c2ccc(I)cc2)C(=O)/C1=C\c1ccc(F)cc1	0%
COc1ccc(N2C(=O)/C(=C/c3cn(Cc4ccccc4)c4ccccc34)C(=O)NC2=S)cc1	15%
Cc1cc2ncn(CC(O)COc3ccc(C(=O)O)cc3)c2cc1C (configuration not stated)	0%
O=C(/C=C/c1ccccc1)N1CCN(c2ccccc2)CC1	0%
Cc1cc(C)cc(N2C(=O)NC(=O)/C(=C\c3c(C)n(C)c4ccccc34)C2=O)c1	12%
Cc1c(Cl)cccc1-c1ccc(C(=O)Nc2ccc3oc(-c4cccnc4)nc3c2)o1	42%
Cc1ccc(C)n1-c1ccc(OCC(=O)O)cc1	54% (active)
O=C(COc1ccc(Cl)cc1Cl)Nc1ccc(NC(=O)COc2ccc(Cl)cc2Cl)cc1	52% (active)
Cc1ccc(C(=O)c2cccc(C(=O)c3ccc(C)c(C)c3)c2)cc1C	8%
O=C(Nc1ccc(NC(=O)c2cccc3ccccc23)cc1)c1ccccc1	6%
CCOc1ccc(/C=C2\SC(=NCc3ccccc3)N(Cc3ccccc3)C2=O)cc1	0%
COc1cc(/C=C2\SC(=S)NC2=O)cc(Br)c1OC	5%
COc1ccc(OC(C)C(=O)Nc2ccc(F)cc2)cc1 (configuration not stated)	0%

Structure (SMILES)	inhibition
Cc1ccccc1NC(=O)c1c(NC(=O)c2ccco2)sc2c1CCC2	24%
C=CCn1c(=O)c(C(=O)NCCCO)c(O)c2ccccc21	11%
O=C1OC(/C=C/c2ccccc2)=NC/1=C/c1ccc(-c2ccc3c(c2)C(=O)NC3=O)o1	33%
COc1ccc(-c2nc3cc(NC(=S)NC(=O)c4ccccc4Cl)ccc3o2)cc1Cl	45%
O=C1/C(=C/c2cccc(O)c2)SC(=S)N1c1cccc(Cl)c1	19%
COc1ccc(/C(O)=C2/C(=O)C(=O)N(CCCCCC(=O)O)C2c2ccc([N+](=O)[O-])cc2)cc1 (configuration not stated)	6%
O=c1[nH]c(=S)n(-c2ccccc2)c(O)c1/C=C1/C=CC=N1	11%
O=C(COc1ccc2ccccc2c1)N/N=C/c1ccccc1Br	13%
Cc1ccc(-c2n[nH]c(=S)n2N=Cc2ccc(O)c(O)c2)cc1	60% (active)
CCc1ccc(/C=C2\SC(=O)NC2=O)cc1	4%
CC(=O)C(=Nc1ccc(C)cc1C)NNc1ccc(Cl)c(C(N)=O)c1	11%
C/C(=N\Nc1cc(-c2ccccc2)nc(-c2ccccc2)n1)c1ccc([N+](=O)[O-])cc1	3%
CCN1CCn2c3c(c4cc(Br)ccc42)CCCC31 (configuration not stated)	7% and 3%
Cc1ccc(-c2nc3ccccc3s2)cc1NC(=O)COc1ccc(Cl)cc1	69% (active)
COC(=O)CSc1nc(N)c(C#N)c(-c2ccc(OC)cc2)c1C#N	4%
O=c1c(-c2ccccc2Cl)coc2c(O)c(O)ccc12	55% (active)
S=C(NCc1ccco1)NC1CCCC1	6%
O=C(NC(=S)Nc1ccc(-c2nc3ccccc3s2)cc1)c1ccc([N+](=O)[O-])cc1	38%
CCOC(=O)c1ccc(N2C(=N)S/C(=C\c3ccc(N4CCOCC4)cc3)C2=O)cc1	15%
Clc1ccc(C2C=C(c3cccs3)Nc3nnnn32)cc1 (configuration not stated)	3%
COc1cccc(N2C(=O)/C(=C/c3c(OC)cc(OC)cc3OC)C(=O)NC2=S)c1	1%
Cc1cc(I)ccc1NC(=O)c1ccccc1F	8%
